Measured values published in PubChem BioAssay AID652154 (Broad Institute, 2013).
Hit rate of the full screen: of about 360,000 compounds, about 4,200 (1.2%) were called active.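 How the source made its calls: active means mean replicate inhibition at least 60% with every replicate also reaching 60%; inconclusive means only one of the two criteria is met; inactive means mean below 60% and not all replicates reaching 60%.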 The entries come from a sample that favours actives as a whole.

Assay: PAX8 transcriptional activity inhibition in RMG-I – RMG-I cells, luciferase, single concentration, primary screen (AID 652154);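 further: luciferase light reporting Pax8 driven TPO promoter activity; plate controls were median of neutral control wells for no effect and mitoxantrone controls for full effect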
Details: RMG-I TPO-luciferase reporter, SteadyGlo, 24 h; at 12.6 µM; active compounds read high
In the case of `CC(C)NC(=O)N(C)C[C@@H]1OCCCC[C@@H](C)Oc2ccc(NC(=O)Cc3ccccc3)cc2C(=O)N([C@H](C)CO)C[C@H]1C`, the inhibition is reported as 20.4% (inactive).
With `O=C(C1CCC1)N1CCCCN2[C@H](CO)[C@H](c3ccc(-c4cccc(F)c4)cc3)[C@H]2C1` the inhibition was 84.3% (active).
In the case of `C[C@@H]1CN([C@H](C)CO)C(=O)c2cc(C#Cc3cccnc3)cnc2O[C@@H]1CN(C)Cc1ccc(F)cc1`, the inhibition is reported as -16.3% (inactive).
With `O=C(C[C@@H]1C[C@@H]2c3cc(NC(=O)NC4CCCC4)ccc3O[C@@H]2[C@H](CO)O1)NCC(F)(F)F` the inhibition was -19.4% (inactive).
In the case of `CS(=O)(=O)N1[C@H](CO)[C@H](c2ccccc2)C12CN(C(=O)C1CC1)C2`, the inhibition is reported as -2.16% (inactive).
For `C[C@@H]1CCCCO[C@@H](CN(C)Cc2ccc(C(F)(F)F)cc2)[C@@H](C)CN([C@H](C)CO)C(=O)c2cc(NC(=O)Nc3ccccc3)ccc2O1`, the inhibition was -1.66% (inactive).
For `CC(=O)N1[C@H](CO)[C@H](c2ccc(-c3ccccc3)cc2)[C@H]1CNC(=O)C1CC1`, the inhibition was -4.5% (inactive).
For `CN1C(=O)c2cc(NC(=O)c3ccc(F)cc3)ccc2OC[C@H]2O[C@H](CC(=O)N3CCOCC3)CC[C@@H]21`, the inhibition was -0.681% (inactive).
In the case of `CC(OC(=O)/C=C/c1ccccc1)C(=O)NC1CCCCC1C` (stereo unspecified), the inhibition is reported as -9.75% (inactive).
In the case of `CCCNC(=O)Nc1ccc2c(c1)C(=O)N(C)C[C@@H](OC)[C@H](C)CN(CCC)[C@@H](C)CO2`, the inhibition is reported as -1.74% (inactive).
With `Cc1ccc(C)c(S(=O)(=O)N2CCN(c3ncnc4sccc34)CC2)c1` the inhibition was 73.6% (active).
With `CCc1cccc(NC(=O)O[C@H]2[C@H](OC(=O)Nc3ccccc3-c3ccccc3)[C@H](OC(=O)Nc3ccccc3-c3ccccc3)[C@@H](OC)O[C@@H]2CO)c1` the inhibition was 43.4% (inactive).
In the case of `C[C@@H]1CCCCO[C@@H](CN(C)C(=O)NC2CCCCC2)[C@H](C)CN([C@@H](C)CO)C(=O)c2cc(NC(=O)Nc3ccc(F)cc3)ccc2O1`, the inhibition is reported as 17.7% (inactive).
With `COc1ccc(C#Cc2ccc([C@@H]3[C@H](CO)N4C(=O)CN(C(C)=O)C[C@@H]34)cc2)cc1` the inhibition was -10.2% (inactive).
For `C[C@@H]1CN([C@H](C)CO)C(=O)c2cccc(NC(=O)c3nc4ccccc4s3)c2O[C@H]1CN(C)Cc1ccccc1`, the inhibition was -1.34% (inactive).
With `CO[C@@H]1CN(C)C(=O)c2ccc(NC(=O)Nc3c(C)noc3C)cc2OC[C@H](C)N(CC2CC2)C[C@H]1C` the inhibition was 4.7% (inactive).
For `CCCNC(=O)Nc1ccc2c(c1)C(=O)N(C)[C@H]1CC[C@H](CC(=O)NC3CCC3)O[C@H]1CO2`, the inhibition was -6.66% (inactive).
For `Cn1c(=O)[nH]c(=O)c2c1nc(N1CCN(C(c3ccccc3)c3ccccc3)CC1)n2CCO`, the inhibition was 84.2% (active).
For `OC[C@@H]1[C@@H](c2ccc(-c3ccccc3F)cc2)[C@@H]2CN(Cc3cncnc3)CCCCN12`, the inhibition was 4.63% (inactive).
For `C[C@@H]1CN([C@H](C)CO)C(=O)c2cc(NC(=O)Nc3ccc4c(c3)OCO4)ccc2O[C@@H](C)CCCCO[C@@H]1CN(C)Cc1ccc2c(c1)OCO2`, the inhibition was 25.2% (inactive).
With `Cc1ccc(C(=O)Oc2ccc(C(=S)N3CCOCC3)cc2)cc1` the inhibition was -7.47% (inactive).
For `CNC[C@H]1Oc2ccc(NC(=O)Nc3ccc4c(c3)OCO4)cc2CC(=O)N([C@H](C)CO)C[C@H]1C`, the inhibition was 2.09% (inactive).
In the case of `O=C(NC1=CC(=O)c2ccccc2C1=O)c1ccccc1`, the inhibition is reported as 99.2% (active).
With `COc1ccc(N(C)C(=O)CCS(=O)(=O)c2cccc3nsnc23)cc1` the inhibition was 1.7% (inactive).
With `COc1ccc(S(=O)(=O)N(C)C[C@H]2OCCCC[C@@H](C)Oc3ccc(NC(=O)NC(C)C)cc3C(=O)N([C@H](C)CO)C[C@H]2C)cc1` the inhibition was 17% (inactive).
For `C[C@@H]1CN([C@H](C)CO)C(=O)Cc2cc(NC(=O)CCN3CCOCC3)ccc2O[C@@H]1CN(C)S(C)(=O)=O`, the inhibition was -16.5% (inactive).
For `C[C@@H]1CN([C@@H](C)CO)C(=O)c2cc(NC(=O)Nc3cccc4ccccc34)ccc2O[C@@H](C)CCCCO[C@H]1CN(C)Cc1ccccc1`, the inhibition was -1.82% (inactive).
In the case of `Cc1ccccc1S(=O)(=O)N1CC(=O)N2[C@H](CO)[C@H](c3ccc(C#CC4CC4)cc3)[C@@H]2C1`, the inhibition is reported as -7.36% (inactive).
With `CCCNC(=O)Nc1ccc2c(c1)OC[C@@H](C)N(CCC)C[C@H](C)[C@@H](OC)CN(C)C2=O` the inhibition was -2.35% (inactive).
For `CCC(=O)N(C)C[C@@H]1Oc2ncc(C#C[C@H](C)O)cc2C(=O)N([C@@H](C)CO)C[C@@H]1C`, the inhibition was -26.1% (inactive).
For `CCOC(=O)Nc1ccc2c(c1)N(C(=O)CCCl)c1ccccc1[S@]2=O`, the inhibition was 120% (active).
In the case of `COc1ccc(CN(C)C[C@@H]2OCCCC[C@@H](C)Oc3ccc(NC(=O)Nc4ccc(OC)cc4)cc3C(=O)N([C@@H](C)CO)C[C@@H]2C)cc1`, the inhibition is reported as -12.3% (inactive).
For `COc1cccc(/C=N/Nc2ncc(C(F)(F)F)cc2Cl)c1O`, the inhibition was 63.6% (active).
With `C[C@@H]1CN([C@H](C)CO)C(=O)c2cc(N(C)C)ccc2O[C@@H](C)CCCCO[C@@H]1CN(C)C(=O)CCCN(C)C` the inhibition was -0.0835% (inactive).
In the case of `C[C@@H]1CN([C@H](C)CO)C(=O)c2cc(NS(=O)(=O)c3cccs3)ccc2O[C@@H](C)CCCCO[C@H]1CN(C)Cc1ccc(C(F)(F)F)cc1`, the inhibition is reported as 96.8% (active).
With `CC(C)NC(=O)N1[C@H](CO)[C@@H]2c3ccccc3N(C(=O)c3ccccc3F)C[C@@H]21` the inhibition was -9.8% (inactive).
With `O=C(C[C@H]1CC[C@@H](NC(=O)Nc2ccc(C(F)(F)F)cc2)[C@H](CO)O1)NCc1cc(F)cc(F)c1` the inhibition was -5.75% (inactive).
For `CC(C)NC(=O)N1C[C@@H]2[C@H](c3ccccc31)[C@H](CO)N2C(=O)c1ccccn1`, the inhibition was -13.7% (inactive).
In the case of `C[C@H](CO)N1C[C@H](C)[C@@H](CN(C)C(=O)c2cnccn2)Oc2ncc(-c3ccccc3F)cc2C1=O`, the inhibition is reported as 2.74% (inactive).
For `COc1ccccc1-n1cn[nH]c1=S`, the inhibition was 8.11% (inactive).
With `COc1ccc2c3c(n(C)c2c1)[C@@H](CO)N(Cc1ccncc1)CC31CN(C(=O)C2CCC2)C1` the inhibition was 7.29% (inactive).
For `O=C(c1cccnc1)N1CC2(C1)[C@@H](c1ccccc1)[C@H](CO)N2C(=O)C1CCC1`, the inhibition was -5.13% (inactive).
In the case of `COc1ccc(-c2cc(C(F)(F)F)nc(S(C)(=O)=O)n2)cc1OC`, the inhibition is reported as 122% (active).
With `COc1ccc(S(=O)(=O)N(C)C[C@H]2OCCCC[C@@H](C)Oc3ccc(NS(=O)(=O)c4ccc(C)cc4)cc3C(=O)N([C@@H](C)CO)C[C@@H]2C)cc1` the inhibition was 36.3% (inactive).
For `CC(=O)N1[C@H](CNC(=O)CN(C)C)[C@H](c2ccc(C3=CCCC3)cc2)[C@@H]1CO`, the inhibition was 10.8% (inactive).
For `C[C@@H]1CCCCO[C@H](CN(C)Cc2ccccc2)[C@H](C)CN([C@@H](C)CO)C(=O)c2cc(NC(=O)Nc3cccc4ccccc34)ccc2O1`, the inhibition was 21% (inactive).
In the case of `Cc1cccc2sc(N(CCCN(C)C)C(=O)CCS(=O)(=O)c3ccccc3)nc12`, the inhibition is reported as 95.4% (active).
In the case of `Cc1ccc2nc(-c3ccc(Br)cc3)cn2c1`, the inhibition is reported as 92.9% (active).
In the case of `C=CCn1c(C)cc(C2=NNC(=NCC)SC2)c1C`, the inhibition is reported as 107% (active).
With `COc1ccc(C(=NN)c2ccc(OC)cc2)cc1` the inhibition was -68% (inactive).
In the case of `COc1ccc(NC(=O)O[C@H]2[C@H](OC(=O)Nc3ccc4c(c3)OCO4)[C@@H](OC(=O)Nc3ccc4c(c3)OCO4)[C@@H](OC)O[C@@H]2CO)cc1`, the inhibition is reported as 14.1% (inactive).
In the case of `CNC[C@H]1OCCCC[C@@H](C)Oc2ccc(NC(=O)c3ccncc3)cc2C(=O)N([C@H](C)CO)C[C@H]1C`, the inhibition is reported as -8.2% (inactive).
For `Cc1noc(C)c1S(=O)(=O)Nc1ccc2c(c1)CC(=O)N([C@@H](C)CO)C[C@@H](C)[C@@H](CN(C)C(=O)Nc1ccc(C(F)(F)F)cc1)O2`, the inhibition was 4.57% (inactive).
For `O=C(CC(=O)N/N=C\c1ccc(F)cc1)NCCc1ccccc1`, the inhibition was 16.1% (inactive).
For `COc1ccccc1N1CCN(/N=C\C(Br)=C\c2ccccc2)CC1`, the inhibition was 3.71% (inactive).
For `CCCNC(=O)Nc1ccc2c(c1)C(=O)N(C)[C@@H]1CC[C@@H](CC(=O)NC)O[C@H]1CO2`, the inhibition was -19.9% (inactive).
In the case of `Cc1ccc(N)cc1CN1CCN(c2ncc(Cc3ccccc3)cn2)CC1`, the inhibition is reported as -0.199% (inactive).
In the case of `CN1CCN(c2ccc(NC(=O)c3ccc4c(c3)[nH]c(=O)n4Cc3ccc(F)cc3)cc2)CC1`, the inhibition is reported as 1.33% (inactive).
In the case of `CC(C)c1cn(CC[C@@H]2CC[C@@H](NC(=O)C3CCC3)[C@@H](CO)O2)nn1`, the inhibition is reported as 2.99% (inactive).
For `Cc1ccc(-c2nc3ccc(Cl)cn3c2Cc2ccccc2)cc1`, the inhibition was -103% (inactive).
For `CCC(=O)N1C[C@@H](C)[C@@H](OC)CN(C)C(=O)c2ccc(NC(=O)C3CCCCC3)cc2OC[C@@H]1C`, the inhibition was -13.2% (inactive).
For `C[C@H]1CCCCO[C@@H](CN(C)Cc2ccc3c(c2)OCO3)[C@@H](C)CN([C@@H](C)CO)C(=O)c2cc(NC(=O)c3ccccc3)ccc2O1`, the inhibition was 10.2% (inactive).
For `O=C(C[C@H]1CC[C@H]2[C@@H](COC[C@@H](O)CN2CCC(F)(F)F)O1)NCc1ccc2c(c1)OCO2`, the inhibition was -15.5% (inactive).
For `O=C(CCS(=O)(=O)c1ccccc1)Nc1nc2c(s1)CCCC2`, the inhibition was 51.3% (inactive).
In the case of `O=C(Nc1cc(F)ccc1F)N[C@H]1CC[C@@H](CCn2cc(C3CCCC3)nn2)O[C@@H]1CO`, the inhibition is reported as 5.81% (inactive).
In the case of `CCCCCCCCC(=O)NCCOc1ccccc1`, the inhibition is reported as 111% (active).
With `C[C@H](CO)N1C[C@H](C)[C@@H](CN(C)C(=O)NC2CCCCC2)Oc2c(NC(=O)Nc3ccc(F)cc3)cccc2C1=O` the inhibition was -8.27% (inactive).
In the case of `Cc1ccc(S(=O)(=O)Nc2ccc3c(c2)C(=O)N([C@@H](C)CO)C[C@@H](C)[C@H](CN(C)C(=O)Nc2cccc4ccccc24)OCCCC[C@H](C)O3)cc1`, the inhibition is reported as 22.8% (inactive).
In the case of `CO[C@H]1CN(C)C(=O)c2ccc(NC(=O)c3ccno3)cc2OC[C@@H](C)N(S(C)(=O)=O)C[C@H]1C`, the inhibition is reported as -22.4% (inactive).
For `C/C(=N\NC(=O)c1cccc(N2CCCC2=O)c1)c1ccc(N)cc1`, the inhibition was -0.282% (inactive).
With `CCCCc1c(-c2ccc(Br)cc2)ncn1CCc1ccccc1OC` the inhibition was 74% (active).
In the case of `C[C@H](NC(=O)C[C@@H]1CC[C@@H](NC(=O)Cc2ccccn2)[C@@H](CO)O1)c1ccccc1`, the inhibition is reported as 26% (inactive).
In the case of `Cc1ccc(/C=N/NC(=O)CSc2nc3ccccc3o2)cc1`, the inhibition is reported as -83% (inactive).
With `CN(C)C(=O)c1cccc(-c2cnc3c(NC=O)cc(-c4ccc(F)cc4)cn23)c1` the inhibition was 33.9% (inactive).
For `C[C@H]1CN([C@@H](C)CO)S(=O)(=O)c2ccc(C#Cc3ccncc3)cc2O[C@@H]1CN(C)C(=O)Nc1ccc2c(c1)OCO2`, the inhibition was 101% (active).
In the case of `Cc1ccc(S(=O)(=O)Nc2ccc3c(c2)CC(=O)N([C@H](C)CO)C[C@@H](C)[C@H](CN(C)Cc2ccc(C(F)(F)F)cc2)O3)cc1`, the inhibition is reported as 70.8% (active).
